Data as given in PubChem BioAssay (NCATS).
Inconclusive results are not listed. Activity calls are given as the source filed them. Calls follow the shape of the dose curve; as a rule, active = well fitted curve in the direction sought with a large enough effect; inconclusive = small, poorly fitted or top-dose-only effect, or another doubt; inactive = no such curve, though single readings can be large; an effect the other way counts as inactive or inconclusive.

Tests used:
CRL-7250 = normal cell line; test: Cytotoxic Profiling of Annotated Libraries Using Quantitative High-Throughput Screening (AID 1296008); details: Five cell lines viability, CellTiter-Glo ATP luminescence, 48-72 h; max response: active compounds read low; also: nearly all actives have a fitted effect of over 60% in size; also: potency is read from the fitted curve at half-maximal effect; as to max response: % is scaled to controls: 0 for no effect and ±100 for the full control effect
How it was run: (§1)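 Cytotoxicity was measured as CellTiter-Glo ATP luminescence, read after 10 min at room temperature. Compound treatment of the cells lasted 48 or 72 hr at 37 degrees Celsius in a qHTS format.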

HaCat [1] = test: as above; details: Five cell lines viability, CellTiter-Glo ATP luminescence, 48-72 h; max response: active compounds read low
How it was run: as §1

KB-3-1 = test: as above; details: Five cell lines viability, CellTiter-Glo ATP luminescence, 48-72 h; max response: active compounds read low
How it was run: as §1

C33A = test: Primary qHTS to identify gynecologic anti-cancer compounds using libraries of approved drugs and bioactive compounds (AID 1345084); details: Gynecologic cancer cell panel viability, ATPlite luminescence, 48 h; series mostly up to 57.5 µM; also: nearly all actives have a fitted effect of over 55% in size; also: potency is read from the fitted curve at half-maximal effect; as to activity change, negative = cytotoxicity: % is scaled to controls: 0 for no effect and ±100 for the full control effect
How it was run: (§2)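 Five-concentration response, 48 h; readout is ATP-driven luciferase luminescence.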

CAOV3 = test: as above; details: Gynecologic cancer cell panel viability, ATPlite luminescence, 48 h; series mostly up to 57.5 µM
How it was run: as §2

CASKI = test: as above; details: Gynecologic cancer cell panel viability, ATPlite luminescence, 48 h; series mostly up to 57.5 µM
How it was run: as §2

Es-2 = test: as above; details: Gynecologic cancer cell panel viability, ATPlite luminescence, 48 h; series mostly up to 57.5 µM
How it was run: as §2

HeLa = test: as above; details: Gynecologic cancer cell panel viability, ATPlite luminescence, 48 h; series mostly up to 57.5 µM
How it was run: as §2

Hek293T = test: as above; details: Gynecologic cancer cell panel viability, ATPlite luminescence, 48 h, control line for the selectivity index; series mostly up to 57.5 µM
How it was run: as §2

JEG-3 = test: as above; details: Gynecologic cancer cell panel viability, ATPlite luminescence, 48 h; series mostly up to 57.5 µM
How it was run: as §2

OV90 = test: as above; details: Gynecologic cancer cell panel viability, ATPlite luminescence, 48 h; series mostly up to 57.5 µM
How it was run: as §2

PA-1 = test: as above; details: Gynecologic cancer cell panel viability, ATPlite luminescence, 48 h; series mostly up to 57.5 µM
How it was run: as §2

SKOV3 = test: as above; details: Gynecologic cancer cell panel viability, ATPlite luminescence, 48 h; series mostly up to 57.5 µM
How it was run: as §2

HACAT [2] = test: qHTS assay to identify novel small-molecules to repurpose for Merkel cell carcinoma treatment (AID 1296009); details: MCC and control cell lines, CellTiter-Glo viability, 72 h; at 44.8 µM (top of the series) unless noted; also: nearly all actives have a fitted effect of over 60% in size
How it was run: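 After compound transfer in DMSO, plates were kept 72 hr at 37 degree celsius. Luminescent ATP signal from CellTiter-Glo served as viability measure, normalized against DMSO and no-cell controls.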

CC(C)(C)C1CCN(C(=O)n2ncc(C(O)(c3ccccc3)c3ccccc3)n2)CC1
inactive: outcome (CRL-7250) | max response (HaCat [1]) -7.63% | max response (KB-3-1) -15.2% | Potency (C33A) | Potency (CAOV3) | Potency (CASKI) | Potency (Es-2) | Potency (HeLa) | Potency (Hek293T) | Potency (JEG-3) | Potency (OV90) | Potency (PA-1) | Potency (SKOV3)

CN(C)c1cccc(Oc2cnc(Nc3cccc(O)c3)nc2)c1
inactive: max response (CRL-7250) 4.02% | outcome (HaCat [1]) | outcome (KB-3-1) | outcome (HACAT [2]) | Potency (C33A) | Potency (CAOV3) | Potency (HeLa) | Potency (Hek293T) | Potency (JEG-3) | Potency (OV90) | Potency (PA-1) | Potency (SKOV3)

CCn1c(N)c(C(=O)NC)c(=O)c2ccc(C#CC(C)(O)COC)nc21 (stereo unspecified)
inactive: max response (CRL-7250) -33.6% | max response (HaCat [1]) -27.4% | max response (KB-3-1) 1.64% | Potency (C33A) | Potency (CAOV3) | Potency (CASKI) | Potency (Es-2) | Potency (HeLa) | Potency (Hek293T) | Potency (JEG-3) | Potency (OV90) | Potency (PA-1)

COc1ccc(C(=O)O[C@H]2C=COC=C3C=C4C(=O)N(C)C(=S)C(=O)N4[C@@H]32)cc1Oc1cc(C=O)ccc1O
inactive: max response (CRL-7250) -5.08% | outcome (HaCat [1]) | outcome (KB-3-1) | outcome (HACAT [2]) inactive [at 17.4 µM] | Potency (C33A) | Potency (CASKI) | Potency (Es-2) | Potency (HeLa) | Potency (Hek293T) | Potency (JEG-3) | Potency (OV90) | Potency (SKOV3)

CCO[C@H]1CN(C2CCC(O)(c3ccc4c(c3)OCO4)CC2)C[C@@H]1NC(=O)CNC(=O)c1cccc(C(F)(F)F)c1 (stereo partly specified)
inactive: max response (CRL-7250) 1.15% | max response (HaCat [1]) 1.49% | max response (KB-3-1) 7% | Potency (C33A) | Potency (CASKI) | Potency (Es-2) | Potency (HeLa) | Potency (Hek293T) | Potency (JEG-3) | Potency (OV90) | Potency (PA-1)

COc1ccccc1C(=O)Nc1cccc(NC(=O)c2cccc(C)c2)c1
inactive: max response (CRL-7250) -5.11% | max response (HaCat [1]) 3.09% | max response (KB-3-1) 4.14% | Potency (CASKI) | Potency (Es-2) | Potency (HeLa) | Potency (Hek293T) | Potency (JEG-3) | Potency (OV90) | Potency (PA-1) | Potency (SKOV3)

COc1ccc(-c2c(C)nn3c(NCCN4CCOCC4)cc(C)nc23)cc1OC
inactive: max response (CRL-7250) -19% | max response (HaCat [1]) -11.4% | outcome (KB-3-1) | Potency (C33A) | Potency (CAOV3) | Potency (CASKI) | Potency (Es-2) | Potency (HeLa) | Potency (Hek293T) | Potency (JEG-3) | Potency (OV90) | Potency (PA-1)

CC(=O)O[C@H]1CC(C)(C)CC2[C@]13CO[C@@]21CCC2[C@@]4(C)CC[C@H](O[C@@H]5OC[C@H](O[C@@H]6O[C@H](CO)[C@@H](O)[C@H](O)[C@H]6O[C@@H]6OC[C@@H](O[C@@H]7O[C@H](CO)[C@@H](O)[C@H](O)[C@H]7O)[C@H](O)[C@H]6O)[C@H](O)[C@H]5O[C@@H]5O[C@H](CO)[C@@H](O)[C@H](O)[C@H]5O)[C@@](C)(CO)C4CC[C@@]2(C)[C@]1(C)C[C@H]3O (stereo partly specified)
active: Potency (CRL-7250) 2.19 µM | Potency (Hek293T) 2.82 µM
inactive: max response (HaCat [1]) 2.18% | max response (KB-3-1) -6.99% | activity change, negative = cytotoxicity (CASKI) -12% [at 6.55 µM] | activity change, negative = cytotoxicity (HeLa) -20% [at 6.55 µM]

COc1ccc2cc3c(NC(=O)c4ccco4)nn(C)c3nc2c1
inactive: max response (CRL-7250) -20.9% | max response (HaCat [1]) -26.7% | Potency (C33A) | Potency (CASKI) | Potency (Es-2) | Potency (HeLa) | Potency (Hek293T) | Potency (JEG-3) | Potency (PA-1)
active: Potency (KB-3-1) 13 µM

CN1CCN(c2ccc(OC(F)(F)F)c(Nc3ncc4c(n3)-c3c(c(C(N)=O)nn3CCO)CC4)c2)CC1
active: Potency (HaCat [1]) 0.259 µM | Potency (KB-3-1) 0.0366 µM | Potency (HeLa) 0.224 µM | Potency (PA-1) 0.282 µM
inactive: max response (CRL-7250) -11.3% | Potency (OV90)

CC(=O)N[C@H]1[C@H](O[C@H]2CC[C@@]3(C)C(CC[C@]4(C)C3CC=C3C5CC(C)(C)CC[C@]5(C(=O)O)C(O)C[C@]34C)C2(C)C)O[C@H](CO[C@@H]2O[C@H](C)[C@H](O)[C@H](O)[C@H]2O[C@@H]2OC[C@@H](O)[C@H](O)[C@H]2O)[C@@H](O)[C@@H]1O (stereo partly specified)
inactive: max response (CRL-7250) -3.47% | max response (HaCat [1]) -18.2% | max response (KB-3-1) 3.32% | activity change, negative = cytotoxicity (C33A) 3.31% [at 11.6 µM] | activity change, negative = cytotoxicity (CASKI) 25.2% [at 11.6 µM] | activity change, negative = cytotoxicity (Es-2) 3.97% [at 11.6 µM] | activity change, negative = cytotoxicity (HeLa) 4.55% [at 11.6 µM] | activity change, negative = cytotoxicity (Hek293T) -2.18% [at 11.6 µM] | activity change, negative = cytotoxicity (JEG-3) -18.9% [at 11.6 µM] | activity change, negative = cytotoxicity (OV90) 7.05% [at 11.6 µM] | activity change, negative = cytotoxicity (PA-1) 4.44% [at 11.6 µM] | activity change, negative = cytotoxicity (SKOV3) -11.9% [at 11.6 µM]

COc1cccc(CN(C(=O)CC(C)(C)C)[C@H]2C[C@H](C(=O)N3CCNCC3)N(Cc3ccc4c(c3)OCO4)C2)c1
inactive: outcome (CRL-7250) | max response (HaCat [1]) -6.86% | outcome (KB-3-1) | Potency (C33A) | Potency (CAOV3) | Potency (CASKI) | Potency (Es-2) | Potency (HeLa) | Potency (Hek293T) | Potency (JEG-3) | Potency (OV90) | Potency (PA-1) | Potency (SKOV3)

Cc1[nH]c(/C=C2\C(=O)Nc3cc(-c4ccccc4)ccc32)c(C)c1CCC(=O)O
inactive: max response (CRL-7250) -17.7% | outcome (HaCat [1]) | max response (KB-3-1) -8.26% | outcome (HACAT [2]) | Potency (C33A) | Potency (CAOV3) | Potency (JEG-3) | Potency (OV90)

Nc1nc2c(ncn2C2OC3COP(=O)(O)OC3C2O)c(=O)[nH]1 (stereo unspecified)
inactive: max response (CRL-7250) -27.3% | max response (HaCat [1]) -25.5% | max response (KB-3-1) 9.92% | Potency (C33A) | Potency (CAOV3) | Potency (Es-2) | Potency (HeLa) | Potency (Hek293T) | Potency (JEG-3) | Potency (PA-1) | Potency (SKOV3)

O=C(Nc1ccc(-c2ccc(Cl)c(Cl)c2)cc1)C1=C(O)c2ccccc2S(=O)(=O)N1
inactive: outcome (CRL-7250) | max response (HaCat [1]) -6.44% | max response (KB-3-1) -12.4% | Potency (C33A) | Potency (CASKI) | Potency (Es-2) | Potency (HeLa) | Potency (JEG-3) | Potency (OV90) | Potency (SKOV3)

CCN(CC)CCCCCCNc1cc(OC)cc2c(C)ccnc12
inactive: max response (CRL-7250) -13.4% | outcome (HaCat [1]) | max response (KB-3-1) -5.11% | outcome (HACAT [2]) | Potency (C33A) | Potency (CAOV3) | Potency (CASKI) | Potency (Es-2) | Potency (HeLa) | Potency (Hek293T) | Potency (SKOV3)

C=CC(=O)N1CCC[C@@H](n2nc(-c3cccc(C(=O)Nc4ccc(C(C)C)c(C)c4)c3)c3c(N)ncnc32)C1
inactive: max response (KB-3-1) -9.98% | Potency (Hek293T) | Potency (JEG-3) | Potency (PA-1)
active: Potency (CRL-7250) 20.6 µM | Potency (HaCat [1]) 16.4 µM
